Test results published in paper PMC4336329 (PLoS ONE, 2015).
About 14,000 (4.5%) of roughly 310,000 compounds showed an effect of 50% or more. Effects have a minus sign here. What follows is part of a selection rich in strong results, with near analogues and random picks from the rest.

What follows are compounds tested against human ether-à-go-go-related gene (hERG) potassium channel (human, UniProt Q12809) (assay: primary screen, population patch clamp on CHO cells stably expressing hERG; higher = less effect of the substance).
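Note: peak tail current of the secondary pulse compared with the same well before compound.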

Chain of human ether-à-go-go-related gene (hERG) potassium channel (Q12809 whole entry, looked up): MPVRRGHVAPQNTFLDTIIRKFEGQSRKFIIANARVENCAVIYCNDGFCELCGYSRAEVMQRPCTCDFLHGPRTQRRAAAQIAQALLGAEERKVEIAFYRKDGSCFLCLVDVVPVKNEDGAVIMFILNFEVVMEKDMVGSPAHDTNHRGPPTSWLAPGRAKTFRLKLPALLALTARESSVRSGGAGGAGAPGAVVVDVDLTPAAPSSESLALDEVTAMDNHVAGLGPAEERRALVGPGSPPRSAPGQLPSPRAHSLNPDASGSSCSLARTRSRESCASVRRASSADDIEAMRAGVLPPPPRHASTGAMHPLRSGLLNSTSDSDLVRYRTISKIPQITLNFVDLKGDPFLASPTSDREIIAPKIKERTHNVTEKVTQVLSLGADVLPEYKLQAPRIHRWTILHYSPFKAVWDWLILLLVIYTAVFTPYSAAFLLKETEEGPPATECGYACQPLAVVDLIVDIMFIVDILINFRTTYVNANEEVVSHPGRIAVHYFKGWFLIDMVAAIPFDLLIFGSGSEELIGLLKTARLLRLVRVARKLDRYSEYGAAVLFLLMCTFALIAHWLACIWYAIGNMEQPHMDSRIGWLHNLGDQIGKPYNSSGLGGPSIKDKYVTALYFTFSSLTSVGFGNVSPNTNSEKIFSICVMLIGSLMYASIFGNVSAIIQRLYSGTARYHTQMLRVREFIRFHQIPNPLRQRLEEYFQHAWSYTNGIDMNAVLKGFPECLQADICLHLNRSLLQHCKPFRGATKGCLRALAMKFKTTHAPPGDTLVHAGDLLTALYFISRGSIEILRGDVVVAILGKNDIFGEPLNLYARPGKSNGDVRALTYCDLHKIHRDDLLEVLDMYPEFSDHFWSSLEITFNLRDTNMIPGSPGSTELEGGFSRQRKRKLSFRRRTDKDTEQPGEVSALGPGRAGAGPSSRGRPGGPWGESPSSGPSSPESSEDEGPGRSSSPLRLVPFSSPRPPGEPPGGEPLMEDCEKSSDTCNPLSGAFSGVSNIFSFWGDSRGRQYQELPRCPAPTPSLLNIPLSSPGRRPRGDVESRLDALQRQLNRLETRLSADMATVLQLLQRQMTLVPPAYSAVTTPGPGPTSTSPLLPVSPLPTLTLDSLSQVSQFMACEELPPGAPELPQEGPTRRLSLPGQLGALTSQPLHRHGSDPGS

Row | Compound | hERG current change (%, negative = inhibition) at 10uM [%]
1 | CCN1CCN(c2cc3c(nn2)Oc2ccccc2N3C)CC1 | -41.1
2 | COCCCn1c(SCC(=O)Nc2oc(C)c3c(C)n[nH]c(=O)c23)nc2sc3c(c2c1=O)CCC3 | -49.7
3 | Cn1cnnc1SCc1cccc(Br)c1 | 0.347
4 | CC(C)N(C(=O)N1CCC(c2nc(-c3ccncc3)no2)CC1)C(C)C | -15.3
5 | COc1ccc(OC)c(CN2CCN(C(=O)c3ccc(NS(=O)(=O)c4cccc([N+](=O)[O-])c4)cc3)CC2)c1 | -70.6
6 | CCCOc1ccc(C(C(=O)OCCN(CC)CC)c2ccccc2)cc1.O=C(O)C(=O)O (stereo not drawn) | -43
7 | CC(C)[C@@H]1CC[C@@H](C)C[C@H]1OC(=O)C[n+]1cc(-c2ccc(Cl)cc2)n2c1CCCCC2.[Cl-] | -60.1
8 | CCCn1c2ccccc2c2cnn(CC(=O)NCCN(C)C)c(=O)c21 | -60.1
9 | CCOc1ccc(-n2ccnc2SCC(=O)N2CCCc3ccccc32)cc1 | -13.7
10 | CCCn1c2ccccc2c2cnn(CC(=O)OC)c(=O)c21 | -0.361
11 | CCOC(=O)c1nc(C)nc(Sc2n[nH]c(-c3cc(C(F)(F)F)cc(C(F)(F)F)c3)n2)c1C | -19.5
12 | CCOC(=O)CC1C(=O)NCCN1C(=O)Nc1ccc(Cl)cc1 (stereo not drawn) | 2.37
13 | Cc1cc(C)c(OCC(=O)Nc2cccc(O)c2)cc1C | 10.9
14 | Cc1ccc(S(=O)(=O)N2CCCCC2)cc1NC(=O)CSc1ccc2c(c1)OCCO2 | -9.32
15 | COc1ccc(Nc2nc(NCCO)nc(N3CCCC3)n2)cc1 | -38.3
16 | CCOC(=O)C1CCCN(C2CC(=O)N(c3ccc(C(C)C)cc3)C2=O)C1 (stereo not drawn) | -10
17 | CCS(=O)(=O)c1nc(S(=O)(=O)c2ccc(Cl)cc2)c(N2CCC3(CC2)OCCO3)s1 | -51.5
18 | C=CCn1c(SCc2ccc3nonc3c2)nnc1-c1cccs1 | -68.7
19 | COC(=O)C1=C(C)NC(C)=C(C(=O)OC)C1c1ccccn1 | 5.81
20 | COc1ccccc1C1CCN(Cc2cccc([N+](=O)[O-])c2)CC1 | -49.1
21 | CCCNC(=O)C12CCC(C)(C(=O)O1)C2(C)C (stereo not drawn) | 17.2
22 | COc1ccc(S(=O)(=O)N2CCCC(C(=O)N3CCCC3)C2)cc1OC (stereo not drawn) | 4.14
23 | Cc1ccc2c(CSc3nnnn3C)cc(=O)oc2c1 | -42.4
24 | Cc1nc(Nc2nc3c(c(=O)[nH]2)CCC3)nc2ccccc12 | -10.2
25 | COc1ccc(-n2c(-c3cccc(OC)c3)nc(=S)c3c2CCCC3)cc1 | 8.47
26 | Cl.O=C(NCCN1CCOCC1)c1cn(-c2ccccc2)nc1-c1cccs1 | -25.6
27 | C=CCc1ccc(OCC(O)CN2CCCCC2)c(OC)c1 (stereo not drawn) | -54.8

Row | Compound | hERG current change (%, negative = inhibition) at 10uM [%]
28 | O=C1COc2ccc(S(=O)(=O)NCCc3ccccc3)cc2N1 | 10.7
29 | Nc1nc2ccccc2n1/N=C/c1ccc(-c2ccccc2)o1 | -11.8
30 | COc1ccccc1C(=O)Nc1nc(-c2cccs2)c(NC(C)=O)s1 | -7.05
31 | CN(C)CCN(C(=O)c1ccc2c(c1)OCCO2)c1nc2cc3c(cc2s1)OCO3.Cl | -41.9
32 | O=C(O)/C=C/C(=O)Nc1ccc(OC(F)(F)F)cc1Br | 15.7
33 | O=C1C=C(c2ccc3ncccc3c2)C[C@@H](c2ccc(F)cc2)C1 | -62.5
34 | Cc1ccc(CC2C(=O)N(c3cc(Cl)ccn3)C(=O)C2C)cc1 (stereo not drawn) | -9.63
35 | CCNC(=O)O/N=C(\C)c1sc(-c2ccccc2)nc1C | -11.2
36 | Cc1ccc(NC(=O)N/C=C/c2ccco2)cc1C | -1.57
37 | Cl.N=c1n(CCCOc2ccc(Br)cc2)c2ccccc2n1CC(N)=O | -44.7
38 | Cc1nn(CC2CCCCC2)c(N)c1-c1ccccc1 | -12.2
39 | O=C(COC(=O)CSc1ccc([N+](=O)[O-])cc1)NCCc1ccccc1 | 5.52
40 | O=C(c1cccn2c(=O)c3ccccc3nc12)N1CCN(c2ccccn2)CC1 | -53
41 | Cc1cccc(C2c3[nH]c4ccccc4c3CCN2Cc2cccn2-c2ncccn2)c1 (stereo not drawn) | -77.8
42 | COc1ccc(CNc2nc3nc(C)c(Cl)c(C)n3n2)cc1 | 2.05
43 | CC(NS(C)(=O)=O)C(c1cccs1)N1CCN(c2ccccc2F)CC1 (stereo not drawn) | 6.04
44 | CCc1ccc2c(CN3CCOCC3)cc(=O)oc2c1 | -31.7
45 | Cc1nc2c3ccccc3nc(NNC(=O)CCC(=O)N3CCN(c4ccc(F)cc4)CC3)n2n1 | -53.2
46 | COCCNC(=O)COc1ccccc1Cl | 1.56
47 | CN(C)CCCN(C(=O)c1ccc(C(=O)c2ccccc2)cc1)c1nc2cc3c(cc2s1)OCO3.Cl | -56.3
48 | COc1ccc(C2=NC(CO)(CO)CO2)cc1 | 19
49 | CCN1CCN(C(=O)c2ccc(Cl)c(S(=O)(=O)N3CCCCC3)c2)CC1 | -69.8
50 | C=C1CCN(c2ccc(C(=O)NCCC)cc2[N+](=O)[O-])CC1 | -48.3
51 | O=S(=O)(NCC(c1ccc2c(c1)OCO2)N1CCOCC1)c1ccc(F)cc1 (stereo not drawn) | -6.81
52 | Cc1cc(NC(=O)C(C)SCC(=O)OCC(=O)N(C)c2ccccc2)no1 (stereo not drawn) | -7
53 | Cc1cc(C)c(S(=O)(=O)c2ccccc2)c(=O)[nH]1 | 20.6
54 | CN1CCN(c2ccccc2NC(=O)Cc2cn(C)c3ccccc23)CC1 | -59.5
